Data as given in PubChem BioAssay (Tox21).
Records with an inconclusive call do not appear. Active and inactive are the calls of the source. Calls follow the shape of the dose curve; as a rule, active = well fitted cell-killing curve with a large enough effect in the repeat runs; inconclusive = weak or mixed curves, or effect the other way; inactive = flat fitted curve, though single readings scatter.

test: qHTS assay to identify small molecule antagonists of the retinoid acid receptor (RAR) signaling pathway - cell viability counter screen (AID 1159551); conditions: C3RL4 cells viability, ATP luminescence (CellTiter-Glo), 6 h; series mostly up to 92.4 µM; activity change, negative = cytotoxicity: at the top concentration; also: nearly all actives have a fitted effect of over 35% in size
Excerpt: U.S. Tox21 Program National Center for Advancing Translational Sciences [NCATS] NIH Chemical Genomics Center [NCGC] U.S. Environmental Protection Agency [EPA] National Institutes of Environmental Health Sciences [NIEHS] National Toxicology Program [NTP] U.S. Food and Drug Administration [FDA] Tox21 Assay Overview: All-trans Retinoic acid (atRA) is the potent natural metabolite of retinol and plays an important role in normal embryonic development and maintenance of cellular phenotype in adult animals. atRA is the activating ligand for the retinoic acid receptors (RARs) which form heterodimers with retinoid X receptors (RXRs) on the retinoic acid response element (RARE). Through activation of the RAR/RXRs nuclear receptors, atRA regulates the transcription of a large number of protein-coding genes and regulatory RNAs. Intracellular levels of atRA are controlled by the retinol signaling pathway (RSP) that regulates the biosynthesis and catabolism of atRA to maintain physiological levels. Chemicals that interfere with the RSP can cause abnormal intracellular levels of atRA and therefore are potential developmental toxicants. To assess compounds for the potential adverse effect on embryonic development through interfering with retinol signaling, a cell-based RARE luciferase reporter gene assay was used. C3RL4 cell line (OARSA/CFSAN/FDA, Laurel, MD) was used to screen Tox21 10K compound library for identifying inhibitors of the RSP. Also cytotoxicity was assessed by determining the viability of cells based on the quantitation of ATP.
Tox21 Assay Protocol Summary: C3RL4 cells were seeded at 1,000/well in 4 uL of assay medium into white solid 1,536-well tissue culture plates (Greiner Bio-One North America Inc. Monroe, NC) using a Multidrop Combi (Thermo Scientific, Waltham, MA) dispenser. After incubation at 37 C and 5% CO2 for an overnight, 23 nL of compounds dissolved in DMSO, positive control or DMSO only were transferred by a Pintool station (Kalypsys, San Diego, CA). One ul of 1 uM (final concentration) of Retinol was added right after the compound addition by using a Flying Reagent Dispenser (FRD) (Aurora Discovery, San Diego, CA). After 6 hr incubation at 37 C and 5% CO2, 5 uL of CellTiter-Glo reagent (Promega Corporation, Madison, WI) was added to each assay plate using an FRD. Luminescence was quantified on a ViewLux plate reader (PerkinElmer, Waltham, MA) after 30 min incubation at room temperature.
% is scaled to controls: 0 for no effect and ±100 for the full control effect; potency is read from the fitted curve at half-maximal effect.

Compound	activity change, negative = cytotoxicity	Potency
CCOC(=O)c1ccc(O)c(O)c1	2.74% [at 42.5 µM] (inactive)	
C=C(C)CCCC(C)CCO (stereo not given)	0.384% (inactive)	
COc1ncnc(NS(=O)(=O)c2ccc(N)cc2)c1OC	-0.0813% [at 42.5 µM] (inactive)	
CC1=C(Br)C(=O)C(Br)=C/C1=C(/c1ccccc1S(=O)(=O)O)c1cc(Br)c(O)c(Br)c1C		16.5 µM (active)
COc1ccccc1N1CCN(CCCCNC(=O)c2ccc(-c3ccc(C(C)=O)cc3)cc2)CC1	-5.08% [at 42.5 µM] (inactive)	
C/C=C\C/C=C/CCCCCCCCOC(C)=O	2.58% (inactive)	
COC(=O)CS	-7.72% (inactive)	
Cc1ccc(CO)cc1	2.83% (inactive)	
C/C=C(/C(=C/C)c1ccc(O)cc1)c1ccc(O)cc1	-3.2% [at 42.5 µM] (inactive)	
CCCCCCCCCCCCCCN(CCO)CCO		61.1 µM (active)
C/C=C/C=C/C=O	3.34% (inactive)	
CC(=O)[C@H]1[C@H](C#N)C[C@H]2[C@@H]3CC=C4C[C@@H](O)CC[C@]4(C)[C@H]3CC[C@@]21C	-0.116% [at 42.5 µM] (inactive)	
C=COCC(C)C	-0.0922% (inactive)	
COc1ccccc1Oc1c(NS(=O)(=O)c2ccc(C(C)(C)C)cc2)nc(-c2ncccn2)nc1OCCO	-2.91% [at 42.5 µM] (inactive)	
COc1cc(N)c(Cl)cc1C(=O)NC1CCN(CCCOc2ccc(F)cc2)CC1OC (stereo not given)	-0.0078% [at 42.5 µM] (inactive)	
CCC(C)COC(C)=O (stereo not given)	-1.28% (inactive)	
CN(C)CCC=C1c2ccccc2C=Cc2ccccc21	-3.25% [at 42.5 µM] (inactive)	
CC(=O)c1ccc([N+](=O)[O-])cc1	-2.13% (inactive)	
O=C(Cn1ccnc1[N+](=O)[O-])NCCO	4.13% [at 42.5 µM] (inactive)	
CC(=O)Nc1cc(S(=O)(=O)O)cc2cc(S(=O)(=O)O)c(N=Nc3ccccc3)c(O)c12		24.3 µM (active)

Compound	activity change, negative = cytotoxicity	Potency
O=C1Cc2cc(Cl)ccc2N1	-0.1% [at 42.5 µM] (inactive)	
O=C1c2ccccc2C(=O)C1c1nc2ccccc2c(Br)c1O	0.226% (inactive)	
CO/N=C(/C(=O)N[C@@H]1C(=O)N2C(C(=O)O)=C(COC(N)=O)CS[C@H]12)c1ccco1	-0.915% (inactive)	
Brc1cc(Br)c(Oc2cc(Br)c(Br)cc2Br)cc1Br	1.89% [at 42.5 µM] (inactive)	
CC1(C)[C@H](C(=O)O)N2C(=O)C[C@H]2S1(=O)=O	-0.457% [at 42.5 µM] (inactive)	
NNC(=O)CP(=O)(c1ccccc1)c1ccccc1	0.678% [at 42.5 µM] (inactive)	
C(=C\c1ccccc1)/c1ccccc1	9.31% (inactive)	
CC(=O)Oc1ccc([N+](=O)[O-])cc1CCl	1.25% (inactive)	
Oc1cc2c(cc1O)[C@H]1c3ccc(O)c(O)c3OC[C@@]1(O)C2	-8.48% (inactive)	
CCOC(=O)/C=C/C(=O)OCC	0.201% (inactive)	
CCCCCC[C@@H](O)C/C=C\CCCCCCCC(=O)O	-0.417% (inactive)	
CCOC(=O)[C@H](CCc1ccccc1)N[C@@H](C)C(=O)N(CC(=O)O)C1Cc2ccccc2C1	0.669% [at 42.5 µM] (inactive)	
C=C(C)C(=O)OCCOCCOC(=O)C(=C)C	0.438% (inactive)	
O=C(Nc1cccc2c(=O)cc(-c3nn[nH]n3)oc12)c1ccc(OCCCCc2ccccc2)cc1	-1.96% [at 42.5 µM] (inactive)	
CC(C)(C)CC(=O)OCC(=O)[C@@]1(O)CC[C@H]2[C@@H]3CCC4=CC(=O)C=C[C@]4(C)[C@H]3[C@@H](O)C[C@@]21C	-5.93% [at 42.5 µM] (inactive)	
CCOC(=O)OC(C)OC(=O)[C@@H]1N2C(=O)[C@@H](NC(=O)[C@H](N)c3ccccc3)[C@H]2SC1(C)C (stereo not given in full)	-0.278% [at 42.5 µM] (inactive)	
COc1ccc(OC(=O)N(CC(=O)O)Cc2ccc(OCCc3nc(-c4ccccc4)oc3C)cc2)cc1	-0.5% [at 42.5 µM] (inactive)	
O=C=Nc1ccc(Cl)c(Cl)c1	0.228% (inactive)	
C=C(C)C(=O)OCCCCCCCCCCCCC	-1.84% (inactive)	
CCCCCCCC/C=C\CCCCCCCCCCCC(=O)O	4.06% (inactive)	
